Test results as given in PubChem BioAssay AID1159580 (chemical genetic matrix, 2015).
Several values for one entry are separate records, joined by “and”; a condition that tells them apart may be missing. Equal values may be shown once. Hit rate of the full screen: of about 5,500 compounds, about 2,000 (36%) were called active. Inconclusive results (about 18%) are left out. No stated cut-off is given here; in the data, active means normalized growth mostly below about 0.91 (no sharp cut-off); inconclusive means no clear call, values can overlap the other calls; inactive means mostly above about 0.92. The list shows a part of the results.

Experiment: chemical genetic growth profiling, strain panel (AID 1159580);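 further: tested at 20 µM; growth read once vehicle control cultures reached saturation at 30 °C; 1 = growth at the plate median or of vehicle wells; lower values mean less growth of the strain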
Conditions: S. cerevisiae deletion strains, growth OD

Measured: normalized growth

OC[C@H]1O[C@@H](O[C@@H]2[C@@H](CO)O[C@](O)(CO)[C@H]2O)[C@H](O)[C@@H](O)[C@H]1O
inactive: locus YAL021C, strain ccr4, active compounds read low 1.02 | locus YAL026C, strain drs2, active compounds read low 1.01 | locus YAL030W, strain snc1, active compounds read low 1 | locus YBL061C, strain skt5, active compounds read low 1.02 | locus YBR009C, strain hhf1, active compounds read low 1.01 | locus YBR021W, strain FUR4, active compounds read low 0.983 | locus YBR023C, strain chs3, active compounds read low 0.995 | locus YBR171W, strain sec66, active compounds read low 1.02 | locus YBR229C, strain ROT2, active compounds read low 0.986 | locus YBR231C, strain swc5, active compounds read low 1.01 | locus YBR279W, strain paf1, active compounds read low 1.02 | locus YCL011C, strain gbp2, active compounds read low 1.01 | locus YCL016C, strain dcc1, active compounds read low 0.985 | locus YCL029C, strain bik1, active compounds read low 0.988 | locus YCL069W, strain vba3, active compounds read low 1.01 | locus YCR088W, strain abp1, active compounds read low 1 | locus YDL005C, strain med2, active compounds read low 1.03 | locus YDL035C, strain GPR1, active compounds read low 1.01 | locus YDL040C, strain nat1, active compounds read low 1.01 | locus YDL074C, strain BRE1, active compounds read low 1 | locus YDL101C, strain DUN1, active compounds read low 0.988 | locus YDL185W, strain tfp1, active compounds read low 0.992 | locus YDL192W, strain arf1, active compounds read low 0.993 | locus YDR001C, strain nth1, active compounds read low 1.01 | locus YDR069C, strain doa4, active compounds read low 1.02 | locus YDR101C, strain arx1, active compounds read low 1.01 | locus YDR137W, strain rgp1, active compounds read low 1.01 | locus YDR150W, strain NUM1, active compounds read low 0.995 | locus YDR159W, strain sac3, active compounds read low 1.01 | locus YDR162C, strain NBP2, active compounds read low 1.01 | locus YDR195W, strain ref2 1.03 | locus YDR297W, strain sur2, active compounds read low 1.01 | locus YDR318W, strain mcm21, active compounds read low 0.981 | locus YDR334W, strain swr1, active compounds read low 1.01 | locus YDR335W, strain msn5, active compounds read low 1.02 | locus YDR388W, active compounds read low 0.987 | locus YDR392W, strain spt3, active compounds read low 0.949 | locus YDR502C, strain sam2, active compounds read low 0.986 | locus YEL003W, strain gim4, active compounds read low 1.01 | locus YEL037C, strain rad23, active compounds read low 1 | locus YEL061C, strain CIN8 (second series), active compounds read low 1.02 | locus YEL061C, strain CIN8, active compounds read low 0.995 | locus YER015W, strain faa2, active compounds read low 1 | locus YER016W, strain bim1, active compounds read low 1.02 | locus YER110C, active compounds read low 0.979 | locus YER111C, strain swi4, active compounds read low 1 | locus YER155C, strain BEM2 (second series), active compounds read low 1.03 | locus YER155C, strain BEM2, active compounds read low 0.987 | locus YER167W, strain BCK2, active compounds read low 0.995 | locus YFR010W, strain ubp6, active compounds read low 1.02 | locus YGL078C, strain dbp3, active compounds read low 0.963 | locus YGL086W, strain mad1, active compounds read low 1 | locus YGL167C, strain pmr1, active compounds read low 1.02 | locus YGL173C, strain kem1, active compounds read low 1.01 | locus YGL227W, strain vid30, active compounds read low 1.01 | locus YGL240W, strain doc1, active compounds read low 1.03 | locus YGL248W, strain PDE1, active compounds read low 0.983 | locus YGL253W, strain hxk2, active compounds read low 0.99 | locus YGR135W, strain pre9, active compounds read low 0.941 | locus YGR252W, strain gcn5, active compounds read low 0.944 | locus YHR013C, strain ard1, active compounds read low 1.03 | locus YHR027C, strain rpn1, active compounds read low 1.01 | locus YHR030C, strain SLT2, active compounds read low 0.993 and 0.984 | locus YHR079C, strain IRE1 (second series), active compounds read low 0.983 | locus YHR079C, strain IRE1, active compounds read low 0.989 | locus YHR094C, strain hxt1, active compounds read low 0.979 | locus YHR129C, strain ARP1, active compounds read low 0.992 | locus YHR142W, strain chs7, active compounds read low 1 | locus YHR200W, strain rpn10, active compounds read low 0.978 | locus YIL066C, strain RNR3, active compounds read low 0.994 | locus YIL073C, strain SPO22, active compounds read low 0.973 | locus YIL125W, strain kgd1, active compounds read low 0.978 | locus YIR030C, strain dcg1, active compounds read low 0.987 | locus YJL092W, strain hpr5, active compounds read low 1.01 | locus YJL095W, strain BCK1 (second series), active compounds read low 1.01 | locus YJL095W, strain BCK1, active compounds read low 0.977 and 0.994 | locus YJL115W, strain asf1, active compounds read low 1.01 | locus YJL129C, strain trk1, active compounds read low 1.01 | locus YJL134W, strain LCB3, active compounds read low 0.995 | locus YJL154C, strain vps35, active compounds read low 1.02 | locus YJL164C, strain tpk1, active compounds read low 0.984 | locus YJL166W, strain qcr8, active compounds read low 1.01 | locus YJL168C, strain set2, active compounds read low 0.976 | locus YJL187C, strain SWE1 (second series), active compounds read low 0.993 | locus YJR043C, strain POL32, active compounds read low 1.02 | locus YJR066W, strain TOR1, active compounds read low 0.942
